An excerpt weighted towards active compounds, which were near 4% of everything screened.
Gli-Sufu block – blocks Gli-Sufu signaling in a luciferase reporter | Sufu-KO-LIGHT fibroblasts, Gli luciferase reporter luminescence | inhibition, % at 5 µM | hit rate 0.74% among 340,000 | AID 588413;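 active = inhibition above about 55%, limit read from the data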;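 also: 0% = DMSO-treated cells and 100% = wells with medium but no cells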
Mdm2 MdmX PPI – human Mdm2/MdmX binding inhibition; hit rate 3% among 330,000; O15151+Q00987; SaOS-2 split-luciferase Mdm2/MdmX complementation, luminescence; inhibition, % at 8 µM;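 active = inhibition of at least 50% at 8 µM in the primary screen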
Target sequence (O15151 whole entry, looked up): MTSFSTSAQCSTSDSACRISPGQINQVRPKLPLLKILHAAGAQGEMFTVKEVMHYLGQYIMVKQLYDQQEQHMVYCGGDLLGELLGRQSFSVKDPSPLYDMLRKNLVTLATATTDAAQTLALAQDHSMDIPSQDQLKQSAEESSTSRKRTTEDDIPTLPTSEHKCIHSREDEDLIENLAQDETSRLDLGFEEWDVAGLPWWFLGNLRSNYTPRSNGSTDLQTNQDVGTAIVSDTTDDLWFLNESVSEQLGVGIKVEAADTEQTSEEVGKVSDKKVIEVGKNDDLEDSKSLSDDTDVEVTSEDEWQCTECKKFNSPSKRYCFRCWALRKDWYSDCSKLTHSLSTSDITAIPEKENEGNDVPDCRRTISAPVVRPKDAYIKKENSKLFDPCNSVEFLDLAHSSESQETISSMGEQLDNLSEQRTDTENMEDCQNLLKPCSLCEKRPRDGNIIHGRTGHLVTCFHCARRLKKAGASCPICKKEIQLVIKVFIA
Target sequence (Q00987 whole entry, looked up): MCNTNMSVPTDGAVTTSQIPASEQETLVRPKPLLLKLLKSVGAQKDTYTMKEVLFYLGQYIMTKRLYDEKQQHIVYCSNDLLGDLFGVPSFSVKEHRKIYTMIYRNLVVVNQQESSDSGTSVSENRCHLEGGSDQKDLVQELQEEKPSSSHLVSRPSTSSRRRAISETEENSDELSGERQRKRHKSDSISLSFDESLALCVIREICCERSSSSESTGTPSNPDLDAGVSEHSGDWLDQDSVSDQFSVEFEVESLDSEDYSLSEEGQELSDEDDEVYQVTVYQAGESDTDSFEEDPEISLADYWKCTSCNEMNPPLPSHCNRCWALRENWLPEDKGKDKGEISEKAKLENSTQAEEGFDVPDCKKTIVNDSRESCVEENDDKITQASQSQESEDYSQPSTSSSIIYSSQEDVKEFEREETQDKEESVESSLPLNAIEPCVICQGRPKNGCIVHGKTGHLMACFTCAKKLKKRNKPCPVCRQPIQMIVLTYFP
Shn3 3UTR inh – Schnurri-3 reporter inhibition in Clone20 osteoblasts; Clone20 osteoblast Shn3 3'UTR firefly luciferase, 24 h; inhibition, % at 12.5 µM; hit rate 0.52% among 360,000;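 active = mean inhibition of at least 75% with every replicate also reaching 75%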;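 also: 0% = median of neutral control wells and 100% = pilot-screen positive control compound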
PAX8 inh HTS – inhibitors of PAX8 transcriptional activity in RMG-I cells | RMG-I TPO-luciferase reporter, SteadyGlo, 24 h | inhibition, % at 12.6 µM | hit rate 1.2% among 360,000;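 active = mean replicate inhibition at least 60% with every replicate also reaching 60%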;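 also: luciferase light reporting Pax8 driven TPO promoter activity; plate controls were median of neutral control wells for no effect and mitoxantrone controls for full effect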
Beta apoptosis – blocks beta cell apoptosis; INS-1E cytokine-induced death, ATP luminescence, 48 h; percent of positive-control rescue, neutral wells zero; protection from apoptosis, % (concentration not given with the values); hit rate 0.8% among 300,000; AID 435005;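 active = Every replicate reaches about 75%, or at least half do and their mean reaches it too, limit read from the data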;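 also: 0% = cytokine-treated negative control wells and 100% = positive control rescue; higher means more ATP so stronger rescue from cytokine killing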
CSC inhib – cancer stem cell inhibition. hit rate 1.1% among 300,000. inhibition, % at 7.5 µM. cancer stem cell-like cells viability, luminescence; in the data active = inhibition above about 75%; tested in HMLE shEcad cells
An asterisk follows results filed as active; . = not tested or not shown.

SMILES	Gli-Sufu block	Mdm2 MdmX PPI	Shn3 3UTR inh	PAX8 inh HTS	Beta apoptosis	CSC inhib
CCS(=O)(=O)NCC[C@H]1CC[C@@H](NS(=O)(=O)c2ccccc2C)[C@@H](CO)O1	.	.	.	22	.	.
Oc1[nH]c(N=C2N=c3ccccc3=N2)c2ccccc12	53	.	76	-9	113*	51
CC(C)NC(=O)N(C)C[C@H]1Oc2ccc(NS(=O)(=O)c3ccccc3)cc2CC(=O)N([C@@H](C)CO)C[C@H]1C	.	.	.	-2	.	.
CN1CCc2c(sc(NC(=O)c3ccc4ccccc4c3)c2C(N)=O)C1	.	-7	-50	.	7	48
CC1=NN(c2nc(-c3ccc(C)cc3)cs2)C(=O)C1N=Nc1ccc(C(N)=O)cc1 (stereo not given)	9	.	66	3	79*	-16
C[C@@H]1CCCCO[C@H](CN(C)C(=O)Nc2cccc3ccccc23)[C@H](C)CN([C@@H](C)CO)C(=O)c2cc(NS(=O)(=O)c3ccc(Cl)cc3)ccc2O1	.	.	.	76*	.	.
COc1ccc(C(=O)/C=C/C(=O)N(CC(=O)NCCC(C)C)Cc2cccs2)c(O)c1	-1	.	98*	0	.	.
C=C1CC2(CC(c3ccccc3)OC(c3ccccc3)C2)OC1=O (stereo not given)	13	.	97*	0	.	.
COc1ccc(-c2nn(-c3ccccc3)cc2/C=N/O)cc1OC	46	28	16	26	-13	32
CC(C)[C@@H]1CC[C@@H](C)c2c(-c3ccccc3)n[nH]c21	-9	-1	32	.	-1	101*
C[C@@H](NC(=O)C[C@H]1CC[C@@H](NC(=O)c2cccnc2)[C@@H](CO)O1)c1ccccc1	.	.	.	0	.	.
Cc1ccc(NC(=O)/C=C/c2ccc(S(=O)(=O)N3CCOCC3)cc2)cc1S(=O)(=O)N(C)C	8	.	47	66*	.	.
O=C(C[C@H]1CC[C@@H]2[C@H](COC[C@H](O)CN2Cc2ccc(F)cc2)O1)NCCc1ccccc1	.	.	.	9	.	.
O=C(CCc1ccccc1)NNC(=O)Cc1ccc(Cl)cc1	-7	7	-10	4	1	-12
O=C(Nc1ccccc1F)N[C@H]1CC[C@H](CCNC(=O)C2CCCC2)O[C@H]1CO	.	.	.	-3	.	.
Cc1nn(-c2ccccc2)c(C)c1-c1cc(C(=O)N/N=C/c2ccc(O)cc2)[nH]n1	-2	22	-2	52	24	75*
O=C(/C=C/c1ccccc1)c1cc(Br)ccc(=O)c1O	25	41	28	.	17	93*
COc1ccc(-c2coc3c(C(=O)NCc4ccc(OC)c(OC)c4)cccc23)c(C)c1	.	.	90*	51	.	.
CS(=O)(=O)N(CC(=O)O)c1ccc(C23CC4CC(CC(C4)C2)C3)cc1	2	-3	-8	28	0	-30
Cn1c(=O)c(/C=C/c2ccccc2)nc2ccccc21	-73	-135	-80	-58	.	.
C[C@@H]1CCCCO[C@@H](CN(C)Cc2ccc3c(c2)OCO3)[C@H](C)CN([C@@H](C)CO)C(=O)c2cc(NC(=O)Nc3ccc(C(F)(F)F)cc3)ccc2O1	.	.	.	88*	.	.
O=C(Nc1cccc(Cl)c1N1CCCC1)c1ccc([N+](=O)[O-])o1	-7	29	-30	11	2	100*
Cc1nn(-c2ccccc2)c2c1C(c1ccc([N+](=O)[O-])cc1)N1C(=N2)C(=O)Nc2ccccc21 (stereo not given)	3	22	-3	11	20	8
COc1ccc2c(c1)c(C(=O)O)c(C)n2-c1ccccc1	1	7	-4	-21	-4	-8
O=C1CN(Cc2ccc(F)cc2)C[C@@H]2[C@@H](c3ccc(Br)cc3)[C@H](CO)N12	.	.	.	1	.	.
SMILES	Gli-Sufu block	Mdm2 MdmX PPI	Shn3 3UTR inh	PAX8 inh HTS	Beta apoptosis	CSC inhib
O=C(/C=C/c1ccc2c(c1)OCO2)Nc1nc(-c2ccccc2)cs1	-31	24	18	.	.	99*
C[C@H]1CCCCO[C@H](CN(C)C(=O)Nc2ccc(C(F)(F)F)cc2)[C@@H](C)CN([C@@H](C)CO)C(=O)c2cc(NS(=O)(=O)c3ccc(Cl)cc3)ccc2O1	.	.	.	91*	.	.
C[C@@H]1CN([C@H](C)CO)C(=O)c2cc(NC(=O)Nc3ccc(C(F)(F)F)cc3)ccc2O[C@@H](C)CCCCO[C@@H]1CN(C)C(=O)Cc1ccccc1	.	.	.	72*	.	.
COc1cc([N+](=O)[O-])cc(/C=N/NC(=O)Cn2nccc2C)c1O	1	37	-14	8	-5	28
Cc1sc2ncnc(NCC(O)c3ccccc3)c2c1C (stereo not given)	22	-10	39	-59	88*	-17
O=C(C1CCCC1)N1CC(=O)N2[C@@H](CO)[C@H](c3ccc(Br)cc3)[C@@H]2C1	.	.	.	-6	.	.

Compound activity from PubChem BioAssay.
